# Laboratory results as given in the supplement of paper PMC6555819.
# Tested on: VDR:RXRa (NR concentration 270 nM, RXRa partner concentration 90 nM)
# Test: PBM binding z-score (relative to random genomic background probes); higher = stronger binding; sequences stand for … in GC…GCGATTGACAGCGTAGAATGAAGG
# Protocol: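 Protein-binding microarray (Agilent 4x180K custom design, double-stranded 60-nt probes: 5' GC cap, 34-nt variable region, 24-nt constant primer region; full probe sequence given). Purified or IVT nuclear receptor:RXRα heterodimers (3:1 NR:RXRα, mostly 270:90 nM) or homodimers were incubated for 1 h in PBS with 2% milk and no ligand, then detected with Alexa488 antibodies. Fluorescence from o1-orientation probes (~5 replicates averaged) was converted to z-scores against 500 random hg19 background probes. Variable regions are seed direct-repeat (DR0–DR5) sites, all their single-nucleotide variants and half-site ablations.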
row,Sequence,PBM binding z-score
1,GCTAGTTGGTCAGTAAAACGTCACACACCGGTCG,-0.225
2,CGAACTAGGTCATCCAGGACTGTGAATACATTGA,2.81
3,ACTAGCAGGCCAAGTTTGAGTCACTCAAACAAAG,-0.614
4,CAAACTAAGTCAAGAGGTCAAAGTCCGCTTCCCG,5.15
5,TCTAGTTGTTCACGGAGGTCACACACGACGGGTA,4.1
6,GCGACTGGGGCAAAGCATGTTACCATAAGGTTGG,-0.497
7,CAAACTAGGTCACACAGGTCAAAGTCCGTGCGTA,6.73
8,AGTCAAAGATCACTAGGTAACGTAAGATTCAGCT,-0.124
9,CCTCGGAGGACAACAGGAGGTCAGATCTGCCAGA,1.72
10,CCTAGCAGGCCAATCTGGGTCCCTCAAGGCTTGA,-0.831
11,CGTCACAGTTCAACTAAGGTAACGTAAAGCACGC,2.92
12,ATCTCTAGGTAAAAGTTCACTGAATCCCGAGGAT,2.58
13,GCTGCTAGGTCAACCGATGGTCAGCTAAAGCTCG,1.54
14,CCTGCTAGGTCAATGGGCAGCTAAAGCAGCTCGC,0.356
15,TTACCATGGTGAAGGTCGTTGATCCCTCTGTAGA,0.949
16,TAGCCTAGGTCATTGGCCCAGTATAGTACGCATC,2.09
17,TCTGGTAGGTCAGTTGGTCAGCTAACGAGCTGCC,0.483
18,ATCGAAAGGTCGAGGTGAGTATGGAGAAAGGGAA,2.59
19,TAGCCTAGCTCATGGGCCAGTATACCACGCGAAC,-0.717
20,CGTCCAAGGTCAATGCTAGGTCAGTAAAAGCATT,4.76

row,Sequence,PBM binding z-score
1,CCTCGGAGGACAGAAGGTCACAGCTGTCCGCTTT,2.64
2,GCTAGCAGGCCATTTGGGTCACTCAGTGACGGGC,0.711
3,ATATGTACGTTAAGGGTCATTCAGGTTGGTTCGC,5.64
4,ACTATTAGTTGAGAGGAGGGCAACCGATAGGTTG,0.152
5,CAAACTAGGTCAAGGTCAATGTCGGTTTGTGCCA,4.81
6,TAGCCTAGGTCATTCAGGGGCCAGTATTGAAAGC,3.18
7,AATACAGGGTCATCGTAGCCCAGAGTACGCACAG,4.83
8,CATACAGTGTCAGCTAGGCCAGAGTAGGGACGGC,-0.152
9,ATAAGTAGGTTACATCCGGGTCATTCAGGCTATG,4.06
10,CCTAGCAGGCCAGGGTTACTCAAGCATTTCGCTT,-0.412
11,ACTAGTTGGTCAGCTGAGGTCACAGACAATTCGG,4.25
12,TTACCAAGGTGAGCTGAGGTCGCTGATCCAACTC,2.9
13,GCGAGTTGGTCAGTAAAAGGTCACACACCGGTCG,4.33
14,AATACAGGGTCTTCGTAGGCCAGAGTACGCACAG,0.0684
15,GGTTGTAGATCAAGGTTAAGAAAGACTAAGCTAA,0.833
16,GATACAGGGTCAGCTAAAGGCCAGAGTATGGAAA,3
17,CGAGCTAGGTCATCCAGGACAGTGAATACATTGA,4.4
18,TAGCCTACGTCATTCAGGGGCCAGTATAGAAAGC,-0.219
19,CGTCCAAGGTCATAGGAGGTCAGTGTAGACAGAT,6.49
20,CCTTACGGATCACGAGGTTATAGCACGACGAGCG,1.05
